From PubChem
Most compounds without a hit are left out; they make up all but 4.1% or so of the library.
CFTR F508del cor: F508del CFTR correction, initial screen, CFBE line, single point; actives 0.36% (n = 350,000); CFBE cells, YFP halide quenching; stimulated with forskolin plus potentiator P3; % fluorescence drop versus neutral controls; AID 720511, 2013; activity (quench increase), % at 7.58 µM;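 active means mean added fluorescence quench of at least 8% versus neutral control, with both replicates also reaching 8%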;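 further: cells transiently co-express mutant CFTR-F508del with the halide-sensitive YFP; corrector assay measuring rescue of mutant channel to the surface after 24 h compound exposure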
PglD DTNB: C. jejuni PglD acetyltransferase inhibitors, primary screen, biochemical, DTNB colorimetric, single point; UDP-N-acetylbacillosamine N-acetyltransferase PglD (Campylobacter jejuni); purified PglD enzyme, DTNB colorimetric CoA detection; inhibition, % at 12.5 µM; actives 0.098% (n = 360,000); AID 602405, 2012; in the data active means inhibition above about 16%, passing the limit was not always enough
ALR inh: inhibitors of human ALR sulfhydryl oxidase, primary screen, biochemical, H2O2 detection, HRP-luminol luminescence, single point; FAD-linked sulfhydryl oxidase ALR (Homo sapiens), P55789; AID 485317, 2010; purified ALR, DTT oxidation; actives 3.8% (n = 290,000); inhibition, % (no concentration beside the values);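 active means mean replicate inhibition above about 79%, with every replicate also reaching it, limit read from the data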
Target sequence (P55789 whole entry, looked up): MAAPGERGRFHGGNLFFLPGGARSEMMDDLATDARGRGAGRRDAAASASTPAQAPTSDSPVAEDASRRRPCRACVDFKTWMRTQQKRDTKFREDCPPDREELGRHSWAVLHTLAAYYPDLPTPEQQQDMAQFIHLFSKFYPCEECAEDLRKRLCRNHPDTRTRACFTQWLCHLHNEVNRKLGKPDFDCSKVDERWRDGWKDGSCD
NSD2 inh: NSD2 histone methyltransferase inhibitors, primary screen, biochemical, AlphaScreen, single concentration, set 2; Histone-lysine N-methyltransferase NSD2 (Homo sapiens), O96028; NSD2 peptide methylation, 120 min; inhibition, % at 12.5 µM; actives 0.54% (n = 310,000); AID 743445, 2014; in the data active means inhibition above about 50%
HIV Env fusion: inhibitors of HIV-1 Env-driven cell-cell fusion, primary screen, HeLa-JRFL effector, CEM21 target cells, luciferase; inhibition, % at 12.3 µM; actives 1.1% (n = 360,000);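 active means mean replicate inhibition score of at least 50 and every replicate individually at or above 50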
CASP6 VEID inh: human caspase-6 inhibitors, primary screen, biochemical, VEID-R110 fluorescence, single point, set 2; purified caspase-6, Z-VEID-R110 cleavage fluorescence; inhibition, % at 12.5 µM; P55212; actives 0.53% (n = 350,000); AID 686996, 2013;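 active means mean inhibition across replicates at least about 35%, with every replicate also reaching that limit, limit read from the data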
Target sequence (P55212 24-179 limits assumed): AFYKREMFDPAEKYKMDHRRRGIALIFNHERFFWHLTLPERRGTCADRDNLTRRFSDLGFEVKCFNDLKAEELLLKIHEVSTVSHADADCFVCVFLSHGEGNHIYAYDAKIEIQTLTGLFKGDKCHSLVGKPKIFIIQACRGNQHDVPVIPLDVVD
Target sequence (P55212 194-293 limits assumed): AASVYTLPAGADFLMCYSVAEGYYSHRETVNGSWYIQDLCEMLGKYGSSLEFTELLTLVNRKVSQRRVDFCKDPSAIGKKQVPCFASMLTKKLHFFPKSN
Numbers stand for hits; i = inactive; ? = inconclusive; nt = no result shown.

SMILES	CFTR F508del cor	PglD DTNB	ALR inh	NSD2 inh	HIV Env fusion	CASP6 VEID inh
C[C@@H]1CN([C@@H](C)CO)C(=O)c2cc(C3=CCCC3)cnc2O[C@H]1CN(C)Cc1cccc(F)c1	i	i	nt	nt	i	i
CO[C@@H]1CN(C)C(=O)c2cc(C#N)ccc2OC[C@H]2O[C@@H](CC[C@H]2OC)CCN(C)C(=O)[C@H]1C	i	i	nt	nt	i	i
COc1ccc(NC2CCCN(C(=O)c3csc(C(C)C)n3)C2)cc1OC (stereo not given)	i	i	99	i	i	i
Cc1cc(=O)[nH]c(SCc2csc(-c3ccccc3)n2)n1	nt	nt	i	i	i	nt
CN(C)c1ccc(CNC(=O)C2CCN(S(=O)(=O)c3ccc4c(c3)CCC(=O)N4)CC2)cc1	nt	i	91	nt	nt	nt
C[C@@H]1CCCCO[C@H](CN(C)S(=O)(=O)c2ccc(F)cc2)[C@H](C)CN([C@H](C)CO)C(=O)c2cc(NC(=O)C3CCCCC3)ccc2O1	i	i	nt	nt	i	i
CCc1ccc(-n2c(SCC(=O)NC3CCS(=O)(=O)C3)nc3ccccc3c2=O)cc1 (stereo not given)	i	i	i	i	nt	45
CN(C)S(=O)(=O)c1ccc(N2CCCC2)c(C(=O)NCCc2ccc(F)cc2)c1	i	i	i	i	75	i
CCc1ccc(-c2nc(CS(=O)CC(=O)NCCc3ccccc3)c(C)o2)cc1 (stereo not given)	i	i	99	i	i	i
Cc1ccc(-c2nc(CS(=O)CC(=O)NCc3ccccc3)c(C)o2)cc1 (stereo not given)	i	i	98	nt	i	i
CC1=C(Nc2ccc(C(=O)O)cc2)C(=O)c2ccccc2C1=O	i	i	i	i	i	nt
C[C@@H]1CN([C@H](C)CO)C(=O)Cc2cc(NC(=O)Nc3cccc4ccccc34)ccc2O[C@@H]1CN(C)S(=O)(=O)c1cccs1	i	i	nt	nt	?	nt
FC(F)(F)c1ccc(Cl)c(-n2c(-c3cc(-c4ccco4)[nH]n3)n[nH]c2=S)c1	i	i	i	i	i	69.1
O=C(C[C@H]1CC[C@H]2[C@@H](COC[C@H](O)CN2Cc2cccc(-c3ccncc3)c2)O1)N1CCCCC1	i	i	nt	nt	nt	i
C(=C\c1ccco1)/c1nc2ccccc2[nH]1	nt	nt	97.9	i	i	nt
N#CC1(NC(=O)CSc2nc3ccccc3s2)CCCCC1	i	i	98	i	nt	i
CCC(=O)N(C1=C(NC)C(=O)c2ccccc2C1=O)C(C)C	i	nt	i	nt	i	72
C[C@@H]1CN([C@@H](C)CO)C(=O)c2cc(NC(=O)Nc3ccc(F)cc3)ccc2O[C@@H](C)CCCCO[C@H]1CN(C)S(=O)(=O)c1cn(C)cn1	i	i	nt	nt	i	i
O=C(Nc1cccc(F)c1)c1cc(S(=O)(=O)N2CCC(C(=O)O)CC2)ccc1F	nt	i	i	i	76.7	nt
C[C@@H]1CN([C@H](C)CO)C(=O)c2cc(NS(=O)(=O)c3ccccc3)ccc2O[C@@H](C)CCCCO[C@@H]1CN(C)C	i	i	nt	nt	i	i
O=C(O)c1ccc(NC(=S)NC(=O)c2ccc(-c3ccc(Br)cc3)o2)cc1	i	i	92.5	i	i	i
CCC(C)NC(=O)c1ccc(CSCc2ccc(Cl)cc2)o1 (stereo not given)	i	i	84	i	i	i
CC(C)CC#Cc1ccc([C@@H]2[C@@H](CO)N3C(=O)CN(C(=O)Nc4cc(F)ccc4F)C[C@@H]23)cc1	i	nt	nt	nt	nt	i
COc1cc(NC(=O)CSCc2ccccc2)c(C(=O)O)cc1OC	i	i	76	i	i	i
O=C(C[C@H]1CC[C@H]2[C@@H](COC[C@H](O)CN2Cc2ccc(Oc3ccccc3)cc2)O1)N1CCN(c2ccccc2)CC1	i	i	nt	nt	i	i
SMILES	CFTR F508del cor	PglD DTNB	ALR inh	NSD2 inh	HIV Env fusion	CASP6 VEID inh
Cc1c(CCOC(=O)C23CC4(C)CC(C)(CC(C)(C4)C2)C3)sc[n+]1CC(=O)c1ccccc1	i	nt	i	i	61.8	i
CCOc1cc(Br)c(C(=O)O)cc1OCC	nt	i	i	i	i	nt
COc1ccc([C@@H]2[C@@H]3C(=O)N(C(C)(C)C)C(=O)[C@@H]3[C@]3(Cc4ccc(Cl)cc4)C(=O)N(c4cccc(F)c4)C(=O)N23)cc1	i	i	i	nt	107	i
COCC(=O)Nc1ccc2c(c1)C(=O)N(C)[C@H]1CC[C@H](CC(=O)OC)O[C@@H]1CO2	i	nt	nt	nt	nt	i
Cc1noc(C)c1NC(=O)Nc1ccc2c(c1)CC(=O)N([C@@H](C)CO)C[C@@H](C)[C@@H](CN(C)Cc1ccc(Oc3ccccc3)cc1)O2	i	i	nt	nt	i	nt
CC(=O)CSc1nc2ccccc2s1	nt	i	98	i	i	nt
NNCCc1ccccc1	i	i	99	nt	i	i
COc1ccc(C(=O)N/N=C/c2ccc(N3CCOCC3)o2)cc1OC	i	nt	nt	i	i	i
COc1ccc(CCNC(=O)N2c3ccccc3Sc3ccccc32)cc1	nt	i	i	i	75	nt
CCn1c(CNc2ccc(F)cc2)nnc1SCCN1CCCCC1	nt	i	98	i	i	nt
NS(=O)(=O)c1ccc(NC(=S)NNC(=O)c2ccc(Br)o2)cc1	i	i	95	i	i	i
CSc1ccc(/C=C/C(=O)c2c(O)cc(C)oc2=O)cc1	i	i	98	i	i	i
Cc1cc(=O)oc2cc(OC(C)C(=O)O)c(Cl)cc12 (stereo not given)	nt	i	i	i	nt	nt
O=C(C1CCCCC1)N1CC2(C1)[C@H](c1ccccc1)[C@@H](CO)N2Cc1ccccc1F	i	nt	nt	nt	nt	i
O=C(O)/C=C\C(=O)Nc1ccc(N2CCN(c3ccc(F)cc3)CC2)cc1	i	i	98	i	i	i
Cc1noc(C)c1NC(=O)N(C)C[C@@H]1OCCCC[C@@H](C)Oc2ccc(NC(=O)NC3CCCCC3)cc2C(=O)N([C@H](C)CO)C[C@@H]1C	i	i	nt	nt	i	i
O=C(CN1CCOCC1)NCC[C@@H]1CC[C@@H](NC(=O)c2ccccc2F)[C@@H](CO)O1	i	i	nt	nt	i	i
NC(=O)CSc1nc(O)cc(=O)n1-c1ccccc1	nt	i	i	i	i	nt
Oc1ccc(-c2nc3cnccn3c2Nc2ccc3c(c2)OCCO3)cc1	i	i	99	nt	i	i
CO[C@H]1CN(C)C(=O)c2ccc(NC(=O)CC(F)(F)F)cc2OC[C@@H](C)N(CC2CC2)C[C@H]1C	i	nt	nt	nt	nt	i
O=C(C[C@@H]1C=C[C@H](NC(=O)Nc2ccc3c(c2)OCO3)[C@H](CO)O1)NCc1ccc2c(c1)OCO2	i	i	nt	nt	i	i
COc1ccc(NC(=O)CSCC(=O)NCCc2ccccn2)cc1	i	nt	97.7	i	i	i
CCCC(=O)Nc1nc(-c2ccc(Cl)s2)cs1	i	nt	nt	i	i	i
CCCN1C[C@H](C)[C@H](OC)CN(C)C(=O)c2cc(NC(=O)CC(F)(F)F)ccc2OC[C@@H]1C	i	nt	nt	nt	nt	i
